Test results reported in PubChem BioAssay AID686928 (Broad Institute, 2013).
Potency and affinity values are given separately. Values without a mark were called inactive. Activity calls are given as the source filed them. The rule behind the calls is not given here.

Experiment: human cervical cancer cell viability loss – 24 h, plate reader, dry powder, cytotoxicity control, dose response (AID 686928)
Settings: HeLa cytotoxicity; series mostly up to 80 µM; activity change, negative = cytotoxicity: at the top concentration

SMILES | activity change, negative = cytotoxicity | outcome
O=C(Cc1ccc(-c2ccccc2)cc1)N[C@@H]1CCOC1 (racemic) | -0.056% [at 100 µM] | 
COC(=O)c1ccccc1Nc1cccc(Cl)c1 | -12.2% | 
CCOC(=O)c1ccccc1Nc1cccc(Cl)c1 | -5.61% | 
CC(C)(C)OC(=O)N1CCC(C(=O)Nc2nnc(-c3ccc4c(c3)OCCO4)o2)CC1 | 5.35% [at 100 µM] | 
O=C(Nc1nnc(-c2ccc3c(c2)OCCO3)o1)C1CCC1 | 5.69% [at 100 µM] | 
O=c1[nH]cnc2ccccc12 | -6.67% | 
O=c1ncn(-c2ccccc2Cl)c2ccccc12 | -5.96% | 
O=c1ncn(-c2cccc(Cl)c2)c2ccccc12 |  | inactive
Cc1cc(F)cc2nc3c(cc12)c(NC(=O)c1ccco1)nn3C | 2.47% [at 100 µM] | 
Cc1ccc2cc3c(NC(=O)c4ccoc4)nn(C)c3nc2c1 | -3.71% | 
O=C(Nc1nnc(-c2ccc3c(c2)OCCO3)o1)C1CC1 | 2.93% [at 100 µM] | 
COc1ccc(S(=O)(=O)Nc2nnc(-c3ccc4c(c3)OCCO4)o2)cc1 | 3.93% [at 100 µM] | 
Cn1nc(NC(=O)c2ccco2)c2cc3ccccc3nc21 | -0.497% | 
COc1ccccc1-c1nnc(NC(=O)C2CCCCC2)o1 | -5.13% [at 100 µM] | 
O=C(Nc1nnc(-c2ccc3c(c2)OCCO3)o1)C1CCCCC1 |  | inactive
Cc1ccc2cc3c(NC(=O)C4CCCC4)nn(C)c3nc2c1 | -8.11% | 
O=C(Nc1nnc(-c2ccncc2)o1)C1CCC1 | 2.42% [at 100 µM] | 
O=C(Cc1ccc(-c2ccccc2)cc1)NC1CCC1 | 3.35% [at 100 µM] | 
O=c1nc(Cc2ccccc2)n(-c2cccc(Cl)c2)c2ccccc12 | -5.09% | 

SMILES | activity change, negative = cytotoxicity | outcome
O=C(Nc1nnc(-c2ccc3c(c2)CCCC3)o1)C1CCC1 | -27% | 
Cc1nc(=O)c2ccccc2n1-c1cccc(Cl)c1 | 1.96% | 
O=c1ncn(-c2cccc(Cl)c2)c2ccc(Cl)cc12 | -6.27% | 
COc1ccc(-c2nnc(NC(C)=O)o2)cc1 | -0.903% [at 100 µM] | 
O=C(Nc1nnc(-c2cccnc2)o1)C1CCC1 | 10.1% [at 100 µM] | 
O=c1ncn(-c2cc(Cl)cc(Cl)c2)c2ccccc12 | -5.54% | 
Cc1ccc2cc3c(NC(=O)c4ccc(C)o4)nn(C)c3nc2c1 | 6.38% [at 100 µM] | 
Cn1nc(NC(=O)c2ccco2)c2cc3ccc(C(C)(C)C)cc3nc21 | -74.1% [at 100 µM] | 
Cn1nc(NC(=O)c2ccco2)c2cccnc21 | 3.54% [at 100 µM] | 
O=c1nc(-c2ccccc2)n(-c2cccc(Cl)c2)c2ccccc12 | 0.608% | 
c1ccc(CNc2nnc(-c3ccc4c(c3)OCCO4)o2)cc1 | 8.88% [at 100 µM] | 
O=C(O)c1ccccc1Nc1cccc(Cl)c1 | 14% | 
CCc1ccc2cc3c(NC(=O)c4ccco4)nn(C)c3nc2c1 | -37.8% | 
COc1ccc2c(=O)ncn(-c3cccc(Cl)c3)c2c1 | -1.88% | 
COc1cccc(-n2cnc(=O)c3ccccc32)c1 | -1.94% | 
O=C(CSc1nc2c(c(=O)[nH]1)CCCC2)NC1CCCCC1 | 1.91% | 
COc1ccc2cc3c(NC(=O)c4ccco4)nn(C)c3nc2c1 | -34.2% [at 100 µM] | 
CN1CCC(C(=O)Nc2nnc(-c3ccc4c(c3)OCCO4)o2)CC1 | 8.1% [at 100 µM] | 
O=c1ncn(Cc2ccc(Cl)cc2)c2ccccc12 | -6.39% | 
